# Screening data (PubChem)
# An excerpt weighted towards active compounds, which were near 2.4% of everything screened.
# Pf gamet viab – late stage P. falciparum gametocyte viability inhibitors, primary screen, ATP luminescence, HTS. P. falciparum stage V gametocytes, 24 h. inhibition, % at 10.9 µM. hit rate 0.065% among 150,000;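 active = inhibition above the mean plus 3 SD of compounds within the control limits, set per campaign, cut at about 38% in these data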;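 also: 0% = DMSO wells and 100% = medium only without gametocytes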
# Arbovirus inh – antivirals against arbovirus infection, primary screen, cell-based, full library, 10K replicate subset | inhibition, % at 10 µM | hit rate 0.37% among 200,000 | arbovirus infection cell-based antiviral screen; in the data active = inhibition above about 30%
# MEKK3 PB1 HTS – modulators of MEKK3-MEK5 PB1 binding, primary screen, biochemical, wildtype MEKK3, multiplex bead flow cytometry, Alexa488-MEK5; Mitogen-activated protein kinase kinase kinase 3 (Homo sapiens), Q99759; binding response (% of control), % at 10 µM; bead-based flow cytometry, Alexa488-MEK5 binding to MEKK3; actives lie on both sides; 0 = blocked by unlabeled MEK5, 100 = vehicle; AID 1529, 2009; hit rate 1.4% among 290,000;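 active = binding response more than 3 SD above or below the average of its plate-row segment, actives on both sides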;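 also: Alexa488 bead fluorescence after subtracting the streptavidin-only scavenger bead signal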
# Target sequence (Q99759 whole entry, looked up): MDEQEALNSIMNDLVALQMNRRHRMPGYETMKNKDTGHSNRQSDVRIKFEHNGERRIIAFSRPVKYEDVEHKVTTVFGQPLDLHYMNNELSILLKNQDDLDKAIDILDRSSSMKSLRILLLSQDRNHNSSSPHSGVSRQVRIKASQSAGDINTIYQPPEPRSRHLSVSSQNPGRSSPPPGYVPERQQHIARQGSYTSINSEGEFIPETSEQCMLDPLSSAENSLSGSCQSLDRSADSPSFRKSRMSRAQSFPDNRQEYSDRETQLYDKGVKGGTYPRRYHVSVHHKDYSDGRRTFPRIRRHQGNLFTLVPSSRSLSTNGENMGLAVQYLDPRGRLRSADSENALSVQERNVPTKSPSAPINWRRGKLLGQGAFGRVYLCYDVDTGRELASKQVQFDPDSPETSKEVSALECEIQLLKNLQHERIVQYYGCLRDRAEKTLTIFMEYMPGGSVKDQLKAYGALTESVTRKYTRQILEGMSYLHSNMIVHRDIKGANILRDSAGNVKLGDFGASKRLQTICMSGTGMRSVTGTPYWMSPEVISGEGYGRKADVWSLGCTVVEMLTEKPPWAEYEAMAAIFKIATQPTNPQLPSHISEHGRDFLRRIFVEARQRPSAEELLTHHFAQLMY
# MEKK2mut PB1 HTS – MEK5 binding signal on mutant MEKK2 PB1, primary screen, biochemical, multiplex bead flow cytometry, Alexa488-MEK5 | Alexa488-MEK5 binding to MEKK2 mutant | percent response, % at 10 µM | hit rate 0.35% among 290,000 | AID 1530, 2009; in the data active = percent response above about 24%, passing the limit was not always enough
# MEKK2wt PB1 HTS – modulators of MEK5 binding to wildtype MEKK2, primary screen, biochemical, multiplex bead flow cytometry, Alexa488-MEK5 | hit rate 1.1% among 290,000 | binding response (% of control), % at 10 µM | Alexa488-MEK5 binding to MEKK2 WT; actives lie on both sides; in the data active = binding response below about 67% or above about 130%
# MEKK2wt confirm – modulators of MEK5 binding to wildtype MEKK2, confirmation, biochemical, single concentration, multiplex bead flow cytometry. binding response (% of control), % at 10 µM. Alexa488-MEK5 binding to MEKK2 WT; actives lie on both sides. shares compounds with MEKK3 PB1 HTS. hit rate 2.4% among 5,900; in the data active = binding response below about 16% or above about 210%; inactive = in between
# MEKK2mut-MEK5 – mutant MEKK2 PB1-MEK5 binding signal retest – biochemical, single concentration, multiplex bead flow cytometry, confirmation; shares compounds with MEKK3 PB1 HTS; Alexa488-MEK5 binding to MEKK2 mutant; percent response, % at 10 µM; hit rate 2% among 5,900; AID 1893, 2009; in the data active = percent response mostly above about 71%, no sharp cut-off; inactive = mostly below about 38%;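 also: higher means compound restores mutant binding toward wildtype level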
# MEKK3-MEK5 inh – MEKK3 wild-type PB1 binding to MEK5, inhibitors, confirmation, biochemical, bead multiplex flow cytometry, single concentration, wildtype; shares compounds with MEKK3 PB1 HTS; Alexa488-MEK5 binding to MEKK3; stronger effect = lower value; binding response (% of control), % at 10 µM; hit rate 1.8% among 5,900; AID 1894, 2009;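 active = binding response below 72% of control, or above a set upper limit, though filed actives all read lower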;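 also: 100% = DMSO only wells and 0% = binding blocked by excess unlabeled MEK5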
# Active calls of the source: *; · = no result given; [ ] = remark or other dose.
SMILES,Pf gamet viab,Arbovirus inh,MEKK3 PB1 HTS,MEKK2mut PB1 HTS,MEKK2wt PB1 HTS,MEKK2wt confirm,MEKK2mut-MEK5,MEKK3-MEK5 inh
CCNc1ccc(Br)cc(C(=O)/C=C/c2ccc(Cl)cc2)c1=O,·,-31.6,88.0,-5.0,72.0,·,·,·
Cn1c(=O)cc(N2CCCCC2)[nH]c1=O,·,1.8,106.0,5.0,105.0,·,·,·
COc1ccc(C(=O)Nc2ccccc2N2CCN(C(=O)c3ccccc3)CC2)cc1Br,·,·,97.0,0.0,91.0,·,·,·
CCOc1cc(/C=N/NC(=O)CSc2nnc(C)s2)ccc1OCc1ccccc1Cl,1.0,-19.1,132.0*,-1.0,101.0,106.0,3.0,102.0
Cc1ccc(Cn2ccc(O)c(Cc3ccccc3)c2=O)cc1,11.8,-2.6,108.0,5.0,108.0,·,·,·
NNc1nc2c(F)cccc2s1,2.2,2.9,140.0*,0.0,105.0,106.0,0.0,104.0
Cc1c(CCOC(=O)CC23CC4CC(CC(C)(C4)C2)C3)sc[n+]1CC(=O)c1ccccc1,3.5,-35.1,108.0,6.0,153.0*,155.0,7.0,101.0
CC(C)c1ccc(OCC(=O)NC2=NCCS2)cc1,23.7,7.0,101.0,2.0,102.0,·,·,·
Cc1nc2c3ccccc3nc(SCC(=O)c3ccc(Cl)cc3)n2n1,·,-6.5,129.0*,-1.0,100.0,103.0,1.0,107.0
Cc1ccnc(NC(=O)/C=C/c2cccs2)c1,·,4.1,120.0,58.0*,178.0*,105.0,-7.0,97.0
C=CCNC(=O)/C=C/c1cccs1,-6.2,9.2,135.0*,-1.0,112.0,115.0,17.0,108.0
Cc1ccc(NC(=O)CSc2nnc(/N=C/N(C)C)s2)cc1,22.7,0.9,99.0,3.0,99.0,·,·,·
O=C(N/C(=C\c1ccccc1)C(=O)N1CCCCC1)c1ccco1,·,·,100.0,-3.0,96.0,·,·,·
CSCC[C@H](NC(=O)c1cc([N+](=O)[O-])ccc1Cl)c1nc2ccccc2[nH]1,-8.9,-1.8,143.0*,1.0,109.0,97.0,3.0,100.0
COCCN1CCC(CNCc2cn[nH]c2-c2ccc(C)c(C)c2)C1 (centres undefined),-2.6,-10.3,100.0,31.0,161.0*,159.0,43.0,114.0
Cc1ccc2oc(=O)c3cc(C(=O)N4CCN(C)CC4)sc3c2c1,-10.1,·,69.0,-15.0,67.0,·,·,·
CCOC(=O)C(NC(=O)c1ccccc1Cl)(Nc1ccc(C(F)(F)F)cc1)C(F)(F)F (centres undefined),·,0.8,151.0*,3.0,106.0,101.0,-3.0,101.0
CCOc1ccc(C(=O)Nc2cccc(C(=O)O)c2)cc1Cl,-5.5,7.9,104.0,0.0,100.0,·,·,·
COc1ccc(C(=O)C(Sc2nnc(C)c(=O)[nH]2)c2ccc(OC)cc2)cc1 (centres undefined),14.0,·,87.0,-12.0,84.0,·,·,·
Cc1ccccc1-c1nc(CN2CCC(C(=O)NCCCN3CC(C)CC(C)C3)CC2)c(C)o1 (centres undefined),-27.1,-33.6,107.0,18.0,142.0*,127.0,18.0,102.0
Cc1ccc(S(=O)(=O)Nc2ccc(N(C)C)cc2)cc1,-5.0,4.9,94.0,3.0,96.0,·,·,·
COc1ccc(C(CCN2CCN(c3ccccc3)CC2)c2c(O)cc(OC)cc2OC)cc1 (centres undefined),·,·,98.0,8.0,135.0*,140.0,20.0,107.0
Cc1ccc(NC(=O)c2nc[nH]c2C(=O)N[C@@H](C)C(=O)OC(C)(C)C)cc1,-32.8,·,99.0,1.0,95.0,·,·,·
Cc1ccc(CNC(=O)Cn2ccc3ccccc3c2=O)o1,5.2,-2.9,0.0*[inhibitor],-11.0,-3.0*[inhibitor],98.0,9.0,102.0
Oc1ccc2ccccc2c1CN1CCN(c2ccccc2F)CC1,·,6.6,100.0,2.0,101.0,·,·,·
SMILES,Pf gamet viab,Arbovirus inh,MEKK3 PB1 HTS,MEKK2mut PB1 HTS,MEKK2wt PB1 HTS,MEKK2wt confirm,MEKK2mut-MEK5,MEKK3-MEK5 inh
N#C/C(=C\C1=C(N2CCOCC2)C(=C/c2cccc([N+](=O)[O-])c2)/CC1)C(=O)Nc1ccccc1F,-21.6,-8.7,9.0*[inhibitor],-7.0,·,92.0,-7.0,98.0
Cc1cc2ccccc2n1CCNC(=O)c1ccc(Br)o1,·,-0.7,47.0*[inhibitor],8.0,99.0,21.0,-30.0,53.0*
CCC(C)N1C(=O)/C(=C/c2c(NCCCOC(C)C)nc3c(C)cccn3c2=O)SC1=S (centres undefined),-14.9,-3.8,32.0*[inhibitor],123.0*,·,59.0,-22.0,74.0
CCN(CC(=O)Nc1cc(Cl)ccc1OC)CC(=O)NC1CCS(=O)(=O)C1 (centres undefined),6.9,·,109.0,2.0,111.0,·,·,·
CC12CN3CC(C)(CN(C1)C3c1ccc(F)cc1)C2 (centres undefined),9.4,10.0,130.0*,1.0,115.0,103.0,-3.0,98.0
CCCN(CCC)CCNC(=O)c1cc2c(-c3ccccc3F)nn(C)c2s1,·,·,100.0,17.0,120.0,·,·,·
S=c1[nH]cc(-c2ccccc2)n1-c1ccccc1Cl,·,-2.5,100.0,-2.0,94.0,·,·,·
O=C(Nc1ccc(Br)c(C(F)(F)F)c1)c1ccc(C(F)(F)F)cc1,-22.4,·,119.0,10.0,139.0*,141.0,18.0,103.0
COC(=O)/C=C/c1cnc[nH]1,·,·,103.0,0.0,104.0,·,·,·
O=c1cc(N2CCCC2)c2ccccc2o1,-22.9,-0.5,1.0*[inhibitor],-33.0,·,104.0,-3.0,103.0
CC1=Nc2ccccc2/C1=C\c1nc(-c2ccc(F)cc2)oc1O,·,6.9,9.0*[inhibitor],-10.0,7.0*,94.0,-3.0,99.0
CCOc1ccc(C2NCCc3cc(OC)c(OC)cc32)cc1OC (centres undefined),·,·,103.0,1.0,104.0,·,·,·
CCCCCCCCCn1c2c(c(=N)c3c1CCC3)CCCC2,·,-28.9,110.0,45.0,177.0*,134.0,16.0,102.0
CCOC(=O)Cc1c(Sc2ccccc2)c2ccccc2n1C,22.1,3.9,103.0,15.0,117.0,·,·,·
CCCn1cc(CN2CCCC(C(=O)c3ccc4c(c3)OCO4)C2)c(C)n1 (centres undefined),·,·,102.0,7.0,105.0,·,·,·
Cc1ccc(C(=O)Nn2c(O)c(C=C3N=c4ccccc4=N3)sc2=S)cc1,·,-4.7,72.0,-6.0,39.0*[inhibitor],39.0,-30.0,91.0
CC(C)(C)c1nnc(N/N=C/c2cc(Br)ccc2O)n(N)c1=O,·,-40.1,142.0*,0.0,105.0,122.0,14.0,106.0
